Measurements: PubChem BioAssay

Assay: probe aShh binding to arrayed compounds – biochemical, biotinylated probe, 635/667 nm fluorescence, primary screen (AID 1114);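 note: probe is biotin-labelled aShh protein from a stem cell growth factor screen; measures binding of labelled protein to compounds printed on the slide; score merges feature fluorescence at 667 nm with signal-to-noise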
Conditions: small-molecule microarray, higher = more signal

Point of comparison: COC(=O)[C@@]1(Cc2ccccc2)[C@H]2c3cc(C(=O)N(C)C)n(Cc4ccccn4)c3C[C@H]2CN1C(=O)c1ccccc1, composite z-score -0.0849. Against it:
- O=C1O[C@H](c2ccccc2)[C@H](c2ccccc2)N2[C@H]1[C@@H](C(=O)NC[C@H](O)c1ccccc1)[C@]1(C(=O)Nc3ccccc31)[C@H]2c1ccccc1OCCO — higher, 1.47
- [N-]=[N+]=NCc1ccccc1[C@H]1OC(c2ccc(OCCCO)cc2)=N[C@@]1(Cc1ccccc1N=[N+]=[N-])C(=O)N1CCCCC1 — lower, -0.157
- O=[N+]([O-])c1ccc(C[n+]2ccc(-c3ccc(CO)cc3)cc2)o1 — higher, 0.172
- O=C1OCC=C[C@H]2OC34C=CCN(CCN5CCOCC5)C(=O)[C@H]3N(CCCCCO)C(=O)[C@@H]4[C@@H]12 (some centres not stated) — lower, -0.223
- Cc1ccccc1C(O)C1C=CC2C(=O)N(C)C(=O)C2N1Nc1ccc([N+](=O)[O-])cc1[N+](=O)[O-] (configuration not stated) — higher, 0.254
- O=C1NC(=O)C2C1C=CC(C(O)CCc1ccccc1)N2Nc1ccccn1 (configuration not stated) — lower, -0.262
- O=C(O)[C@@]1(Cc2ccccc2)COC(c2ccc(OCCCO)cc2)=N1 — higher, 0.214
- Cc1ccccc1C(O)C1C=CC2C(=O)N(Cc3ccccc3)C(=O)C2N1n1cnnc1 (configuration not stated) — higher, 0.108
- CCOc1cc(C(O)C2C=CC3C(=O)NC(=O)C3N2Nc2ccccn2)ccc1O (configuration not stated) — lower, -0.117
- CCOC(=O)C[C@H]1[C@H](OC(=O)c2ccccc2-c2ccccc2)[C@@H](NC(=O)c2ccccc2)c2cc(OCCCO)ccc2N1C(=O)Cc1ccc(OC)cc1 — lower, -0.289
- COC(=O)C(CC#Cc1ccc2c(c1)[C@]1(C(=O)N2)[C@H](c2ccccc2OCCO)N2[C@H](c3ccccc3)[C@H](c3ccccc3)OC(=O)[C@H]2[C@@H]1C(=O)Nc1nc2ccccc2s1)C(=O)OC — higher, 0.233
